# Assay outcomes as filed in PubChem BioAssay.
# Only some compounds are listed: those with a hit (about 19% of all), similar ones and a draw of the others.
# Shiga inhibitor – blocks Shiga toxin action in Vero cells; AID 2315; 290,000 tested, 9.2% active; inhibition, % at 38.7 µM; Vero cells, Shiga toxin protein synthesis inhibition reporter; in the data active = inhibition mostly above about 28%, no sharp cut-off; inactive = mostly below about 43%; also: 0% is about no effect
# LASV entry inh – inhibitors of Lassa virus binding or cell entry; Lassa virus pseudotype entry inhibition, cell reporter; Potency, µM (doses to about 37.9 µM), for the others: at the highest dose activity change, negative = inhibition, most hits filed as inhibitors; 300,000 tested, 1.2% active; calls by dose curve; tested in HEK293 cells; also: potency is read from the fitted curve at half-maximal effect; % is scaled to controls: 0 for no effect and ±100 for the full control effect; nearly all actives have a fitted effect of over 50% in size
# Pf growth 48h – inhibits P. falciparum growth in the first generation, 48 h; P. falciparum luciferase growth in erythrocytes, 48 h; Potency, µM (top dose mostly 28.7 µM), without a hit: at the top dose activity change, negative = inhibition, usual class: inhibitors; 310,000 tested, 5.9% active; AID 504832; also: potency is read from the fitted curve at half-maximal effect; % is scaled to controls: 0 for no effect and ±100 for the full control effect
#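 Luminescence readout; reporter = integrated firefly luciferase in P. falciparum. RBC culture at 2% hematocrit, 0.1% parasitemia final, 37 C/5% CO2; decreased signal taken as growth inhibition.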
# Marburg entry inh – Marburg virus entry inhibition | Marburg virus pseudotyped entry inhibition, cell reporter | Potency, µM (titrated, usually from 37.8 µM), for inactives: at the highest dose activity change, negative = inhibition, most hits filed as inhibitors | AID 540276 | 300,000 tested, 1.8% active; calls by dose curve; tested in HEK293 cells; also: potency is read from the fitted curve at half-maximal effect; % is scaled to controls: 0 for no effect and ±100 for the full control effect
# Pf growth 96h – inhibits malaria parasite growth, 96 h; AID 504834; Potency, µM (series often up to 28.7 µM), for the others: at the highest dose activity change, negative = inhibition, actives largely listed as inhibitors; P. falciparum luciferase reporter growth, 96 h; 320,000 tested, 6.9% active; also: potency is read from the fitted curve at half-maximal effect; % is scaled to controls: 0 for no effect and ±100 for the full control effect
#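 96 h incubation, 37 C, 5% CO2, of luciferase-reporter P. falciparum-infected RBCs (2% hematocrit, 0.05% parasitemia final) with test compounds; endpoint luminescence.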
# CHX counter – counter-screen for Shiga toxin inhibitors: cycloheximide protein synthesis inhibition; 300,000 tested, 12% active; max response, %; AID 2314; cell reporter, cycloheximide protein synthesis inhibition counterscreen; in the data active = max response mostly above about 13%, no sharp cut-off; inactive = mostly below about 14%; also: read at 38.3 µM for the half of the compounds with a filed dose; 0% is about no effect
# HeLa G2M arrest – causes HeLa cells to arrest in G2/M phase. HeLa cell cycle G2/M arrest, Hoechst DNA content imaging. 25 tested, 60% active. shares compounds with Marburg entry inh. Potency, µM, most hits filed as inhibitors. AID 2441
# WI-38 tox – toxic to WI-38 fibroblasts in PNC inhibitor counter-screen. shares compounds with Marburg entry inh. WI-38 normal lung fibroblasts, ATPLite luminescence ATP viability, 24 h. Potency, µM (top dose mostly 46.1 µM), without a hit: at the top dose activity change, negative = cytotoxicity, actives largely listed as inhibitors. 120 tested, under 10 active. AID 2729
# PNC inh conf – confirmation of perinucleolar compartment assembly inhibitors. shares compounds with Marburg entry inh. AID 2730. Potency, µM (top dose mostly 46.1 µM), inactives show at the highest dose activity, negative = PNC inhibition, hits mostly inhibitors. PC3M PTB-GFP, PNC prevalence imaging, 16 h. 120 tested, 50% active
# PC3M casp3-7 – PC3M caspase 3/7 activation by PNC inhibitor hits; shares compounds with Marburg entry inh; 120 tested, under 10 active; PC3M-GFP caspase 3/7 activation, luminescence, 24 h; activity change, positive = activation, % at 46.1 µM
# Numbers without * were called inactive; ? = inconclusive; . = no result given; [ ] = remark or other dose. Unless noted, calls follow the shape of the dose curve; as a rule, active = well fitted curve in the direction sought with a large enough effect; inconclusive = small, poorly fitted or top-dose-only effect, or another doubt; inactive = no such curve, though single readings can be large; an effect the other way counts as inactive or inconclusive.
SMILES,Shiga inhibitor,LASV entry inh,Pf growth 48h,Marburg entry inh,Pf growth 96h,CHX counter,WI-38 tox,PNC inh conf,PC3M casp3-7,others
CCc1cc2c(=O)[nH]cnc2s1,-4,10%,16%,3%,10%,1,.,.,.,
Cc1cc2c(nc1C)CCCN2C[C@H](O)CN1CCCc2nc(-c3ccc(Br)cc3)ccc21,.,.,.,2%[14.2 µM],.,.,.,.,.,
CCN(CC)S(=O)(=O)c1ccc(N2Cc3ccccc3C2=N)cc1,-11,.,19%,.,15%,8,.,.,.,
Cc1ccc(S(=O)(=O)c2nc(-c3ccccc3Br)oc2N(C)C)cc1,.,?,.,-16%,.,.,.,.,.,
C=C(C)[C@@H](O)COc1c2ccoc2cc2oc(=O)ccc12,.,.,?,.,-3%,.,.,.,.,
COC(=O)C1=C[C@@H](C(=O)OC)C2C3=C(C(=O)[C@]2(CC(C)C)NC(=O)c2ccccc2)[C@H](C)n2c(=O)n(-c4ccccc4)c(=O)n2[C@@H]3C1 (stereo partly specified),-8,.,.,.,.,-3,.,.,.,
CNC(=S)N/N=C/c1cn(CCOc2ccccc2OC)c2ccccc12,-6,-28%,?,?,?,9,-2%,?,2,
O=C(N/N=C/c1ccccc1O)c1cccc(C(F)(F)F)c1,48*,?,?,5.6µM*,?,16,-7%,28µM*,0,
C[C@H](NC(=O)OC(C)(C)C)C(=O)N/N=C/c1cccc2nccnc12,-14,-9%,-1%,-7%,10%,-3,.,.,.,
Cc1cc(C(=O)N/N=C/c2ccc(-c3cccc(Br)c3)o2)n[nH]1,-9,.,?,.,-2%,-2,.,.,.,
COc1cc(/C=N/NC(=O)c2ccc(CSc3nc4ccccc4[nH]3)cc2)cc(OC)c1OC,11,?,?,?,0%,8,5%,-11%,-16,
CC(SC(C)C(=O)NN=Cc1c[nH]c2ccccc12)C(=O)NN=Cc1c[nH]c2ccccc12 (stereo unspecified),.,-15%[46.1 µM],.,12%[46.1 µM],.,.,.,.,.,
Cc1ccc(S(=O)(=O)N2CCC(=O)N(CCOCc3cccc(Cl)c3)CC2)cc1,-14,-16%,-1%,-5%,?,-4,.,.,.,
CN(C)CCCN1c2ccccc2Sc2ccc(Cl)cc21,-15,23µM*,10µM*,5.6µM*,?,-4,.,.,.,HeLa G2M arrest=?
Cc1ccc(NC(=S)NCCc2ccc(S(N)(=O)=O)cc2)cc1C,-19,-1%,-3%,-14%,-15%,0,-5%,32%,-4,
COc1cccc(/C=N/NC(=O)c2cc3c(OC)c(OC)ccc3[nH]2)c1OC,22,?,1%,?,-11%,7,-16%,?,-9,
CN(C)c1ccc(N=Nc2ccccc2C(=O)OCC(=O)NC2CCCC2)cc1,26*,?,-6%,?,8.3µM*,24*,?,?,-13,
O=S(=O)(NCCCN1CCOCC1)c1ccc(Cl)cc1,21,9%[46.1 µM],-15%,3%[46.1 µM],0%,-1,.,.,.,
C#CCn1c(S(=O)(=O)Cc2ccc(C)cc2)nc(-c2ccccc2)c1-c1ccccc1,-10,3.3µM*,?,4.6µM*,?,8,3%,7.9µM*,-5,
Cc1ccc(Cl)cc1N(CC(=O)N1CCCCCC1)S(C)(=O)=O,-6,9%,0%,7%,-28%,-1,6%,8%,-6,
COC(=O)c1cccc(OC(N)=O)c1,-4,13%,3%,-2%,.,-6,.,.,.,
CCN(CC)C(=O)N1c2ccccc2C=Cc2ccccc21,-14,0.63µM*,.,1.1µM*,0%,-2,18%,5µM*,-2,
COc1cc(OC)c(/C=C2/C(=O)Nc3ccccc32)c(OC)c1,.,?,.,0.89µM*,.,.,.,.,.,HeLa G2M arrest=2*
COc1ccccc1NC1=C(N2CCCCC2)C(=O)c2ccccc2C1=O,38,?,0.046µM*,?,0.093µM*,23*,-21%,11µM*,?,
C=C(C)[C@H]1Cc2c(ccc3c2O[C@@H]2COc4cc(OC)c(OC)cc4[C@@H]2C3=O)O1,.,2.3µM*,?,0.58µM*,6.7µM*,.,.,.,.,HeLa G2M arrest=0.63*
SMILES,Shiga inhibitor,LASV entry inh,Pf growth 48h,Marburg entry inh,Pf growth 96h,CHX counter,WI-38 tox,PNC inh conf,PC3M casp3-7,others
Cc1cc[n+](C2=C([O-])c3ccccc3C(=O)/C2=N\S(=O)(=O)c2cccs2)cc1C,10,?,2.6µM*,?,3.3µM*,-5,-24%,?,?,
CN(C)S(=O)(=O)c1ccc(C(=O)Nc2nnc(-c3ccco3)o2)cc1,4,17%[46.1 µM],?,7%[46.1 µM],?,21,.,.,.,
COc1cc2c(cc1O)CCC1C2CC[C@]2(C)[C@@H](O)CC[C@@H]12 (stereo partly specified),.,.,.,?,.,.,.,.,.,HeLa G2M arrest=1.1*
Cc1ccc(Cl)cc1N(CC(=O)N1CCOCC1)S(C)(=O)=O,-4,.,-4%,.,?,-1,.,.,.,
C[C@]12CC[C@@H]3c4ccc(O)cc4CC[C@H]3[C@@H]1CC[C@@H]2O,-9,?,-22%,?,?,-3,.,.,.,HeLa G2M arrest=10*
O=c1c(-c2ccccc2Cl)coc2c(CN3CCCCC3)c(O)ccc12,-6,.,?,.,?,1,.,.,.,
CC(=O)O[C@H]1C(=O)[C@@]2(C)C([C@H](OC(=O)c3ccccc3)[C@]3(O)C[C@H](OC(=O)[C@H](O)[C@@H](NC(=O)c4ccccc4)c4ccccc4)C(C)=C1C3(C)C)[C@]1(OC(C)=O)CO[C@@H]1C[C@@H]2O (stereo partly specified),.,?,.,0.25µM*,.,.,.,.,.,HeLa G2M arrest=0.013*
CCN(CC)S(=O)(=O)c1ccc(C2=NOC3(C2)N(C)c2ccccc2C3(C)C)cc1 (stereo unspecified),16,0.73µM*,12µM*,1.8µM*,13µM*,1,8%,5µM*,-8,
CC(=O)N1CCN(c2ccc([N+](=O)[O-])c(-n3nc(C)cc3C)c2)CC1,-3,-3%,-20%,-2%,18%,-2,.,.,.,
CCOC(=O)CSc1nc2c(sc3ccc([N+](=O)[O-])cc32)c(=O)n1Cc1ccco1,43*,3%,6.6µM*,10%,33%,32*,5%,-12%,3,
